The source of these data is PubChem BioAssay (EPA / NIEHS).

Inconclusive results are not listed. Calls of active or inactive are those of the source. How the source made its calls, unless noted: active means hit-call score of the fitted dose curve at least 0.9, where 1 is the maximum; inactive means score below 0.9.

Experiment [1] can be described thus: ATG_DR4_LXR_CIS: Attagene CIS-FACTORIAL HepG2 Assay for human Liver X Receptor (LXR), DR4 submotif (AID 2282929). The following applies: HepG2 Attagene DR4 cis-reporter, mRNA transcription; actives raise or lower the signal. Summed up:
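HepG2 cells transiently transfected with cis-promoter-driven multiplexed reporter units (DR4 element) were dosed for 24 h. Reporter mRNA was quantified by RT-PCR, fluorescent primer extension, HpaI digestion and capillary electrophoresis; bidirectional fitting versus DMSO baseline.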

Experiment [2] in a line: ATG_Ets_CIS: Attagene CIS-FACTORIAL HepG2 Assay for human Erythroblast Transformation Specific (ETS) (AID 2282941). The following applies: HepG2 ETS cis-reporter transcription, actives raise or lower the signal. The method in brief:
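Bidirectional fit versus DMSO of reporter mRNA signal, detected by RT-PCR and capillary electrophoresis in HepG2 cells transiently transfected with cis-element reporters and dosed 24 h.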

The nature of experiment [3]: ATG_M_06_CIS: Attagene CIS-FACTORIAL HepG2 Assay for M06 Transcription Factor (Internal Marker) (AID 2282950). The following applies: HepG2 Attagene CIS-FACTORIAL M06 internal marker reporter; actives raise or lower the signal. Summed up: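 One of many multiplexed endpoints: HepG2 reporter mRNA after 24 h dosing, detected by RT-PCR and capillary electrophoresis fluorescence; gain or loss of signal analysed against DMSO.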

Experiment [4] deals with Hypoxia-inducible factor 1-alpha (Homo sapiens) (UniProt Q16665). The experiment can be described thus: ATG_HIF1a_CIS: Attagene CIS-FACTORIAL HepG2 Assay for human Hypoxia Inducible Factor 1 (HIF1A) (AID 2282951). The following applies: HepG2 Attagene cis-factorial HIF1a reporter transcription; actives raise or lower the signal. The method in brief:
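HepG2 cells transiently transfected with multiplexed cis-promoter reporter units; reporter mRNA read 24 h after dosing by RT-PCR, 6-FAM primer-extension labelling, HpaI digestion and capillary electrophoresis. Bidirectional fit versus DMSO baseline.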

The target of experiment [5] is Hepatocyte nuclear factor 6 (Homo sapiens) (UniProt Q9UBC0). Nature of the experiment: ATG_HNF6_CIS: Attagene CIS-FACTORIAL HepG2 Assay for human Hepatocyte Nuclear Factor 6 (HNF6) (AID 2282952). The following applies: HepG2 Attagene cis-factorial HNF6 reporter transcription; actives raise or lower the signal. Summed up:
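Readout: fluorescent reporter-transcript fragments resolved by capillary electrophoresis after RT-PCR, reflecting endogenous factor activity in transfected HepG2. Exposure 24 h. Gain or loss of signal fitted bidirectionally against DMSO.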

Experiment [6] concerns the target Heat shock factor protein 1 (Homo sapiens) (UniProt Q00613). The experiment can be described thus: ATG_HSE_CIS: Attagene CIS-FACTORIAL HepG2 Assay for human Heat Shock Transcription Factor 1 (HSE) (AID 2282953). The following applies: HepG2 HSE cis-reporter, Attagene RNA transcription; actives raise or lower the signal. The method in brief: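 Using HepG2 with transfected cis-driven reporter constructs, compound effects on endogenous factor activity are scored as reporter mRNA change at 24 h. Detection: RT-PCR, HpaI digestion, capillary electrophoresis; bidirectional fitting to DMSO.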

Experiment [7] can be described thus: ATG_Sox_CIS: Attagene CIS-FACTORIAL HepG2 Assay for human SRY-box transcription factor (SOX) (AID 2282960). The following applies: HepG2 Attagene cis-factorial SOX reporter, mRNA; actives raise or lower the signal. The method in brief: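 HepG2 cells transiently transfected with cis-element-driven multiple reporter transcription units, dosed 24 h; reporter mRNA measured by RT-PCR, FAM labelling, HpaI digestion and capillary electrophoresis. Bidirectional fit versus DMSO baseline.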

A short description of experiment [8]: ATG_TA_CIS: Attagene CIS-FACTORIAL HepG2 Assay for human TA Basal Promoter (AID 2282964). The following applies: HepG2 Attagene CIS-factorial TA basal promoter reporter; actives raise or lower the signal. The method in brief:
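Transient MRTU transfection of HepG2 preceded 24 h compound exposure. Reporter mRNA levels were then read by RT-PCR with capillary electrophoresis, and this background-control endpoint was fitted bidirectionally to DMSO.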

A short description of experiment [9]: ATG_TCF_b_cat_CIS: Attagene CIS-FACTORIAL HepG2 Assay for human T-Cell-Factor with beta-catenin (TCF/b-cat) (AID 2282965). The following applies: HepG2 TCF/beta-catenin cis-reporter transcription, actives raise or lower the signal. The method in brief:
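Endogenous transcription factor activity is captured through cis-promoter reporter constructs transiently introduced into human HepG2 liver cells. Induced reporter mRNA is measured after 24 h and fitted bidirectionally relative to DMSO.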

The nature of experiment [10]: ATG_TAL_CIS: Attagene CIS-FACTORIAL HepG2 Assay for human TAL Basal Promoter (AID 2282966).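 Further: background control endpoint measuring basal TAL promoter reporter mRNA not a specific factor.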 The following applies: HepG2 Attagene cis-factorial TAL promoter reporter; actives raise or lower the signal. The method in brief:
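HepG2, transient MRTU transfection, 24 h compound exposure; RNA → oligo(dT) RT → PCR → 6-FAM primer extension → HpaI digest → CE fluorescence. Bidirectional curve fit vs DMSO. Background-control readout.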

Experiment [11] is described as follows: ATG_TGFb_CIS: Attagene CIS-FACTORIAL HepG2 Assay for human Transforming Growth Factor (TGF) (AID 2282967). The following applies: HepG2 Attagene CIS TGFb reporter, mRNA transcription; actives raise or lower the signal. Summed up:
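After a 24-hour incubation with compound, transfected HepG2 cells were lysed for RNA; reporter cDNA was amplified, fluorescently end-labeled and separated by CE. DMSO served as baseline for bidirectional fits.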

For experiment [12], the target named is X-box-binding protein 1 (Homo sapiens) (UniProt P17861). The experiment can be described thus: ATG_Xbp1_CIS: Attagene CIS-FACTORIAL HepG2 Assay for human X-box Binding Protein 1 (XBP1) (AID 2282972). The following applies: HepG2 XBP1 cis-element reporter, Attagene multiplex; actives raise or lower the signal. Summed up: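 Changes in reporter transcript abundance, read by RT-PCR and capillary electrophoresis, reflect endogenous transcription factor activity. Transfected HepG2 cells received compound for 24 hours; DMSO defined baseline for bidirectional analysis.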

In experiment [13] the target is Transcriptional activator Myb (Homo sapiens) (UniProt P10242). The experiment can be described thus: ATG_Myb_CIS: Attagene CIS-FACTORIAL HepG2 Assay for human Myeloblastosis (Myb) Proto-Oncogene Transcription Factor (AID 2282986). The following applies: HepG2 Attagene CIS-FACTORIAL Myb reporter transcription; actives raise or lower the signal. Summed up: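 HepG2 cells were transiently transfected with cis-regulated multiple reporter transcription units reflecting endogenous Myb activity, then exposed to compound for 24 hours. Reporter mRNA was measured by RT-PCR with capillary electrophoresis; bidirectional fitting versus DMSO baseline.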

Experiment [14] has as its target Nuclear respiratory factor 1 (Homo sapiens) (UniProt Q16656). Nature of the experiment: ATG_NRF1_CIS: Attagene CIS-FACTORIAL HepG2 Assay for human Nuclear Respiratory Factor 1 (NRF1) Orphan Gene (AID 2282987). The following applies: HepG2 NRF1 cis-element reporter, Attagene multiplex; actives raise or lower the signal. Summed up:
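HepG2 cells transiently transfected with multiple reporter transcription units under cis-regulatory promoter control, so endogenous transcription-factor activity is read. After 24 h compound exposure, reporter mRNA quantified by RT-PCR, fluorescent labelling, HpaI digestion and capillary electrophoresis; bidirectional fitting versus DMSO.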

The target of experiment [15] is Myc proto-oncogene protein (Homo sapiens) (UniProt P01106). Nature of the experiment: ATG_Myc_CIS: Attagene CIS-FACTORIAL HepG2 Assay for human Myelocytomatosis (Myc) Proto-Oncogene Transcription Factor (AID 2282990). The following applies: HepG2, Attagene cis-reporter transcription factor activity; actives raise or lower the signal. Summed up:
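HepG2, transient MRTU transfection (cis promoters, endogenous TFs); 24 h dosing; TriZol RNA → oligo(dT) RT → PCR → 6-FAM primer extension → HpaI cut → CE. Bidirectional fit vs DMSO.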

Experiment [16] in a line: ATG_NRF2_ARE_CIS: Attagene CIS-FACTORIAL HepG2 Assay for human Nuclear Factor Erythroid 2 Related Factor 2 (NFR2) response to Antioxidant Response Elements (ARE) (AID 2282992). The following applies: HepG2 Attagene ARE/NRF2 reporter, transcription factor activity; actives raise or lower the signal. Summed up:
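Using transiently transfected HepG2 cells exposed for 24 h, reporter mRNA levels were determined by RT-PCR with fluorescent primer extension and capillary electrophoresis, analysed for gain or loss of signal against DMSO.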

A short description of experiment [17]: ATG_Oct_MLP_CIS: Attagene CIS-FACTORIAL HepG2 Assay for human Octamer-Binding Transcription Factor (Oct) (AID 2282993). The following applies: HepG2 Attagene cis-factorial Oct reporter, mRNA; actives raise or lower the signal. The method in brief: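 Transfected HepG2 cells, 24 h treatment. Reporter mRNA quantified by RT-PCR–capillary electrophoresis; bidirectional fitting against DMSO.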

The target of experiment [18] is Nuclear receptor subfamily 1 group I member 2 (Homo sapiens) (UniProt O75469). Nature of the experiment: ATG_PXR_TRANS: Attagene TRANS-FACTORIAL HepG2 Assay for human Pregnane X Receptor (PXR) (AID 2283008; active means hit-call score of the fitted dose curve at least 0.9, where 1 is the maximum). The method in brief:
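Multiplexed TRANS reporter panel in HepG2; this component tracks PXR-Gal4-driven reporter mRNA after 24 h dosing, measured by RT-PCR with capillary electrophoresis fluorescence, fitted against DMSO.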

For experiment [19], the target named is Cellular tumor antigen p53 (Homo sapiens) (UniProt P04637). Nature of the experiment: ATG_p53_CIS: Attagene CIS-FACTORIAL HepG2 Assay for human p53 Transcription Factor (AID 2282994). The following applies: HepG2 p53 cis-element reporter, Attagene mRNA; actives raise or lower the signal. The method in brief: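 In HepG2 cells, reporter transcription units under cis-regulatory promoters were transiently introduced. Following 24 h treatment, RNA was processed to labelled, digested cDNA fragments read by capillary electrophoresis; fitting was bidirectional versus DMSO.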

The nature of experiment [20]: ATG_XTT_Cytotoxicity: Cytotoxicity Assessment in the Attagene TRANS-FACTORIAL HepG2 Assay (AID 2283584; active means hit-call score of the fitted dose curve at least 0.9, where 1 is the maximum). The method in brief:
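XTT readout of cell number in transfected HepG2 cells, 24 h post-dosing; DMSO serves as negative control and baseline, with activity taken as loss of viability signal.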

Hypoxia-inducible factor 1-alpha (Homo sapiens), sequence (Q16665 whole entry, looked up): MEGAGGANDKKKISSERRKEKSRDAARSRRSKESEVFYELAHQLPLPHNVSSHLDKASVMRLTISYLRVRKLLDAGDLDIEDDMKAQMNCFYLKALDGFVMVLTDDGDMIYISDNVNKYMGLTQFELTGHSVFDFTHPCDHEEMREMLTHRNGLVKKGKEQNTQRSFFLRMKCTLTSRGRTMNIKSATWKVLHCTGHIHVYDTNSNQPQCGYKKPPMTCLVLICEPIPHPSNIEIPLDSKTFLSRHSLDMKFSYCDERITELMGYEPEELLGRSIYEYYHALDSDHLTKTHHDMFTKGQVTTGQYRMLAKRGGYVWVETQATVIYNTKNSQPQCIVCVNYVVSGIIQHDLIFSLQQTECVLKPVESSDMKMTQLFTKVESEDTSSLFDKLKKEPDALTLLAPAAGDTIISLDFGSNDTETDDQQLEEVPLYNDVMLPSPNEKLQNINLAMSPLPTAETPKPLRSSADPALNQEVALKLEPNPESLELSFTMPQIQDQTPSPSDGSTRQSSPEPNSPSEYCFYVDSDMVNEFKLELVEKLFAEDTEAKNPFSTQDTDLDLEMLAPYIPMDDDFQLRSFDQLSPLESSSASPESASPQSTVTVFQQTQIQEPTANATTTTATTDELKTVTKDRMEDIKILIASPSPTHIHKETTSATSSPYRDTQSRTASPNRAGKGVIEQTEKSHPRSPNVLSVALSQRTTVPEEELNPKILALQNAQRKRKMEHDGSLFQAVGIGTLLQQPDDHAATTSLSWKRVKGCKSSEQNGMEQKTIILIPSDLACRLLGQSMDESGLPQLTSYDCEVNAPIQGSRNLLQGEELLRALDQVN
Nuclear receptor subfamily 1 group I member 2 (Homo sapiens), sequence (O75469 whole entry, looked up, the tested form may be a part): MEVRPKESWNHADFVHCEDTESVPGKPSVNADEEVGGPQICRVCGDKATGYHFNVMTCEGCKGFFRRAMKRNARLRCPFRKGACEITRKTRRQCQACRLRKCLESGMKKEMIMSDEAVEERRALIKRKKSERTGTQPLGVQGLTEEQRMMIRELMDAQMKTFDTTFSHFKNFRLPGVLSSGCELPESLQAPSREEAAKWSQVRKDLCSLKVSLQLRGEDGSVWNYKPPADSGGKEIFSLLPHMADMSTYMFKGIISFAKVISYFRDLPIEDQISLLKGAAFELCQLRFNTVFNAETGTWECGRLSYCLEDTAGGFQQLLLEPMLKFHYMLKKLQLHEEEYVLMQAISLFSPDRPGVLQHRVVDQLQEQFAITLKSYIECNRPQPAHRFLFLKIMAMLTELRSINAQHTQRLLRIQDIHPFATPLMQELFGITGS
Heat shock factor protein 1 (Homo sapiens), sequence (Q00613 whole entry, looked up): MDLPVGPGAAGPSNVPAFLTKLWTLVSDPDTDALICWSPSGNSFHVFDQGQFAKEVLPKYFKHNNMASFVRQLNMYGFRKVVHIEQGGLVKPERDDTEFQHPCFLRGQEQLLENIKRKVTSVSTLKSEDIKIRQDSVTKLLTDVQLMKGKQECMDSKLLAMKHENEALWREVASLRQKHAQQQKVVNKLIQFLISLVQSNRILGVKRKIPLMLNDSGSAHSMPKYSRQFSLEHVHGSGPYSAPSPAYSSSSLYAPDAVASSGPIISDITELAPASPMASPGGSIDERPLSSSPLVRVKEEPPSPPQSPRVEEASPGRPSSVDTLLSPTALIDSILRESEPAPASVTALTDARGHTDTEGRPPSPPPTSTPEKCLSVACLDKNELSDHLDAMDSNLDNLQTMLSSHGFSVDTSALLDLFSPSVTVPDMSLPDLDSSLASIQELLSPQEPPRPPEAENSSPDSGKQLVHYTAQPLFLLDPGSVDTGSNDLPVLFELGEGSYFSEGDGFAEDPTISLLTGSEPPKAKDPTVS
Myc proto-oncogene protein (Homo sapiens), sequence (P01106 whole entry, looked up): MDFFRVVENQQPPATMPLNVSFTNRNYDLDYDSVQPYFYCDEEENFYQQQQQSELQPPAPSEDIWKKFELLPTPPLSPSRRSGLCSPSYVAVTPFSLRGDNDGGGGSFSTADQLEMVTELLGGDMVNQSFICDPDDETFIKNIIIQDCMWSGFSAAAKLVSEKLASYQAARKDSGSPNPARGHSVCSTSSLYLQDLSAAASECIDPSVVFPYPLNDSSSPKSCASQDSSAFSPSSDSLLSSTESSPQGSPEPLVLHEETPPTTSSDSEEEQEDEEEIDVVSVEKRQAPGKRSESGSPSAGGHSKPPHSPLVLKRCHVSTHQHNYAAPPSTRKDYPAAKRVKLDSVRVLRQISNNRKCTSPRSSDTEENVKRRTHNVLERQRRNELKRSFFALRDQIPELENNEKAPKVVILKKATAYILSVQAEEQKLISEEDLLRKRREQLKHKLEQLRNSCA
Nuclear respiratory factor 1 (Homo sapiens), sequence (Q16656 whole entry, looked up): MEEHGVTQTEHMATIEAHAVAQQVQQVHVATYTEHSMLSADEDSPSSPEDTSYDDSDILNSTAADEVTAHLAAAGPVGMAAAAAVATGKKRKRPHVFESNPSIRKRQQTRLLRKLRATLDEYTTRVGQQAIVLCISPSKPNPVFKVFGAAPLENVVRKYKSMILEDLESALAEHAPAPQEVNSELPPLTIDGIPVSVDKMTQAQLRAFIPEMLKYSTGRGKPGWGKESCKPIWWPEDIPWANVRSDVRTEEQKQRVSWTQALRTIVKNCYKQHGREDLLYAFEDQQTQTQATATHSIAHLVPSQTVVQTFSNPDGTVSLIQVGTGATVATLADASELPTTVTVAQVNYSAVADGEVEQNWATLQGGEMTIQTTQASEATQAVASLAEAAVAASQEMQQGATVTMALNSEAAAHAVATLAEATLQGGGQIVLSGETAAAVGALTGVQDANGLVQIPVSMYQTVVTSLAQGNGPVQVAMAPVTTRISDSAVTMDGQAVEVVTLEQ
Transcriptional activator Myb (Homo sapiens), sequence (P10242 whole entry, looked up): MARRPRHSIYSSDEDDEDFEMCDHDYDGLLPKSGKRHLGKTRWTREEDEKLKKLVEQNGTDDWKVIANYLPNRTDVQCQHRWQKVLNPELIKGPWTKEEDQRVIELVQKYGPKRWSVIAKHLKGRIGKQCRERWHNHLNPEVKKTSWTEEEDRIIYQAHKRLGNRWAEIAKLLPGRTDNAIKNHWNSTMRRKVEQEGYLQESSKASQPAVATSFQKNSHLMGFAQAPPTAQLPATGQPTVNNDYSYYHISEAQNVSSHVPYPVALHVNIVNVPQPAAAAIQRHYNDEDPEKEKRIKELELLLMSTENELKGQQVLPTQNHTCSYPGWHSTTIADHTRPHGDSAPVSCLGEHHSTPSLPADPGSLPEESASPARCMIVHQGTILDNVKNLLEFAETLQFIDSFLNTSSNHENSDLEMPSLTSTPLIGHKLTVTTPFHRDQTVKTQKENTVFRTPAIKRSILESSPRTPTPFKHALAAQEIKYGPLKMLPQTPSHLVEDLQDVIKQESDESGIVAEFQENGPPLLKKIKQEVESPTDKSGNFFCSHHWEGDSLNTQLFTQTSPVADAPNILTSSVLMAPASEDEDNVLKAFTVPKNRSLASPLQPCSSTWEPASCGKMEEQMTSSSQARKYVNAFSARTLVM
Hepatocyte nuclear factor 6 (Homo sapiens), sequence (Q9UBC0 whole entry, looked up, the tested form may be a part): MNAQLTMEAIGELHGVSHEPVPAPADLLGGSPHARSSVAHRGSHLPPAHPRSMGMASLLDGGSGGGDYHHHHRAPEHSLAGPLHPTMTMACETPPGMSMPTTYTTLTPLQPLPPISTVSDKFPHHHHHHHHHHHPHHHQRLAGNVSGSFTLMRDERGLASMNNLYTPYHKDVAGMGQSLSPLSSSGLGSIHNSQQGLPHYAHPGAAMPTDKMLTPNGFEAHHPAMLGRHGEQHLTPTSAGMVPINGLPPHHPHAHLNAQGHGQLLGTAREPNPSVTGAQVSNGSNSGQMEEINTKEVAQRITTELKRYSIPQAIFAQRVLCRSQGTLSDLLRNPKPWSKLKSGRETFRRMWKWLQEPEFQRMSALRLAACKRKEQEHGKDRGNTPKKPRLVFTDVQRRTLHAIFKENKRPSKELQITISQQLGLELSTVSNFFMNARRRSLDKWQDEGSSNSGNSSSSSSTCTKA
X-box-binding protein 1 (Homo sapiens), sequence (P17861 whole entry, looked up): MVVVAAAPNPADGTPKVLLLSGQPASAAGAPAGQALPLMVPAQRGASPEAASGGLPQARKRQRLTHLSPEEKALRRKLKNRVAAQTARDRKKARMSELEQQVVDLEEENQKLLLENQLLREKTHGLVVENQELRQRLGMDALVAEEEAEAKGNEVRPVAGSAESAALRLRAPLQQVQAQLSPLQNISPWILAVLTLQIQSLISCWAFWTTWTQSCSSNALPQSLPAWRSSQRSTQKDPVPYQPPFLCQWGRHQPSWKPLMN
Cellular tumor antigen p53 (Homo sapiens), sequence (P04637 whole entry, looked up, the tested form may be a part): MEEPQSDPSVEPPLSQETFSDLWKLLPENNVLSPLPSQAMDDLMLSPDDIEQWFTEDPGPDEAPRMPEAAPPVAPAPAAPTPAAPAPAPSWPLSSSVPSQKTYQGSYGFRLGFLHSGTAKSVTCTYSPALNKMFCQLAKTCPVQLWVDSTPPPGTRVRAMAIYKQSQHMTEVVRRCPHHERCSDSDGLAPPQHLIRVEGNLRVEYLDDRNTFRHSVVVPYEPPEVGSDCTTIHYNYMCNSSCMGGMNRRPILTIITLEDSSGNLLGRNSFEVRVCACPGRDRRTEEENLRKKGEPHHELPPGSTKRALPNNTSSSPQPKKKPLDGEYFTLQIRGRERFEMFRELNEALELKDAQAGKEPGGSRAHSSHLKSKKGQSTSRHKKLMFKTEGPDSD

`F[B-](F)(F)F`: the outcome in experiment [1], in [2], in experiment [3], in experiment [4], in experiment [5] and in experiment [6] was inactive. The outcome in experiment [7], in [8], in experiment [9], in experiment [10], in [11] and in [12] was inactive. For the same compound, the call in experiment [13], in [14], in experiment [15], in experiment [16], in experiment [17] and in experiment [18] was inactive.
In the case of `CCCCCCCCCCCCCC`, the compound was classed as inactive in experiment [1], in experiment [2], in experiment [3], in experiment [4], in experiment [5] and in experiment [6]. Moreover, the call in experiment [8], in [9], in experiment [10], in experiment [11], in experiment [12] and in experiment [13] was inactive. In addition, the compound was called inactive in experiment [14], in experiment [15], in [16], in experiment [17], in [19] and in [18]. Besides, in experiment [20], the compound was classed as inactive.
Take `Oc1ccc(Cl)cc1C1CCCC1`: the concentration at half-maximal activity (AC50) in experiment [1] was 43.2 µM (active); in [2], 52 µM (active); in experiment [5], 55.6 µM (active); in experiment [7] it was 37.5 µM (active); in [9] it was 61.4 µM (active); in experiment [12] it was 43.1 µM (active). In addition, the AC50 in experiment [14] is 44.1 µM (active); in experiment [15], 16.6 µM (active); in [16], 12.9 µM (active); in [17], 47.9 µM (active); in experiment [19], 56.7 µM (active); in experiment [18], 9.24 µM (active). Moreover, the result in experiment [3], in experiment [4], in [6], in experiment [8], in experiment [11] and in experiment [13] was inactive. In experiment [20], the outcome was inactive.
